Experimental data taken from PubChem BioAssay.
Values without a mark were called inactive. Activity calls are given as the source filed them. Rule as the data show it: active = fold change permeability below about 0.7 or above about 1.3; inactive = in between.

Test: modulators of brain endothelial barrier permeability, primary screen, cell-based, FITC-avidin fluorescence, HTS (AID 1963498); also: test concentration not given here
Details: actives lie on both sides

| SMILES | fold change permeability |
| --- | --- |
| COc1ccc2c(c1)CC[C@@H]1[C@@H]2CC[C@]2(C)[C@@H](NCCCCCCN3C(=O)CCC3=O)CC[C@@H]12 | 2.2 (active) |
| COc1ccccc1OCC(O)CN1CCN(CC(=O)Nc2c(C)cccc2C)CC1 (stereo not given) | 0.8 |
| Cn1c(CNc2ccc(C(=N)N)cc2)nc2cc(C(=O)N(CCC(=O)O)c3ccccn3)ccc21 | 1.1 |
| O=NN(CCCl)C(=O)NCCCl | 1 |
| C[C@@H](O)[C@H]1C(=O)N2C(C(=O)O)=C(SCCN=CN)C[C@H]12 | 0.8 |
| CCCCCCC(=O)OC1CC(C)(C)NC(C)(C)C1 | 0.9 |
| CC1CNCCN1S(=O)(=O)c1cccc2cnccc12 (stereo not given) | 1.1 |
| Cc1ccc(C(=O)Nc2sc(Nc3ccccc3)nc2C(N)=O)cc1 | 1.3 (active) |
| O=C(O)c1cc(=O)cc(C(=O)O)[nH]1 | 0.8 |
| CC(C)(Oc1ccc(CCNC(=O)c2ccc(Cl)cc2)cc1)C(=O)O | 0.9 |
| O=C(O)[C@H](CC(=O)N1C[C@H]2CCCC[C@H]2C1)Cc1ccccc1 | 1.2 |
| Cn1cc(C(F)(F)F)nc1-c1ccc(OCC(O)CNCCOc2ccc(O)c(C(N)=O)c2)cc1 (stereo not given) | 1.3 (active) |
| COc1ccc(C2CNC(=O)C2)cc1OC1CCCC1 (stereo not given) | 1.1 |
| Cn1cc(C2=C(c3ccc(Cl)cc3Cl)C(=O)NC2=O)c2ccccc21 | 3.6 (active) |
| CCCCS(=N)(=O)CC[C@H](N)C(=O)O (stereo not given in full) | 0.9 |
| CC(N)(Cc1ccc(O)c(O)c1)C(=O)O (stereo not given) | 0.9 |
| CCN(CC)Cc1ccc(C(=O)N(CCc2ccccc2OC)[C@@H]2CCNC2)cc1 | 0.9 |
| CN(C)c1nc(N)c(C(=O)N=C(N)N)nc1Cl | 1 |
| COc1ccc(Cc2nn3c([C@@H](CCCc4ccccc4)[C@@H](C)O)nc(C)c3c(=O)[nH]2)cc1OC | 1.1 |
| O=C(Nc1ccccc1C(=O)NC1CCCCNC1=O)c1cc2ccccc2s1 (stereo not given) | 1.9 (active) |

| SMILES | fold change permeability |
| --- | --- |
| O=C(NCCc1nccs1)c1cnc2c(SSc3cccc4cc(C(=O)NCCc5nccs5)cnc34)cccc2c1 | 0.7 (active) |
| Nc1ncnc2c1nc(Br)n2C1OC2COP(=O)(O)O[C@@H]2C1O (stereo not given in full) | 1 |
| O=C(C(c1ccccc1)c1ccccc1)N1CCN(CC(O)COc2cccc3ncccc23)CC1 (stereo not given) | 0.8 |
| CCNC(=O)[C@H]1O[C@@H](n2cnc3c(N)nc(NCCc4ccc(CCC(=O)O)cc4)nc32)C(O)[C@H]1O (stereo not given in full) | 1.1 |
| CCCCOc1ccc(CC/C=C2\SC(=O)N(CCN)C2=O)cc1 | 1.6 (active) |
| CC(=O)O[C@]1(C(C)=O)CC[C@H]2[C@@H]3C=C(Cl)C4=CC(=O)[C@@H]5C[C@@H]5[C@]4(C)[C@H]3CC[C@@]21C | 1 |
| COc1ccccc1N1CCN(CC(O)COc2cccc3ccccc23)CC1 (stereo not given) | 0.8 |
| O=S(=O)(c1cccc2c(Cl)cccc12)N1CCCNCC1 | 1.1 |
| Cc1c(C(=O)N2CCOc3ccc(-c4ccc(N)nc4)cc3C2)ccc(S(C)(=O)=O)c1F | 1.2 |
| N=C(N)c1ccc(-c2ccc(-c3ccc(C(=N)N)cc3)o2)cc1 | 1.5 (active) |
| C[C@H](CS)C(=O)N1CCC[C@H]1C(=O)O | 1 |
| Cc1cccc(-c2[nH]c(C(C)(C)C)nc2-c2ccc3nccnc3c2)n1 | 1.4 (active) |
| O=C(O)CP(=O)(O)O | 1 |
| OC1(c2ccc(Cl)cc2)CCN(Cc2c[nH]c3ccccc23)CC1 | 1.4 (active) |
| N[C@@H](CS(=O)O)C(=O)O | 1 |
| O=c1cc(-c2cccc3c2Sc2ccccc2S3)oc(N2CCOCC2)c1 | 1 |
| O=C1N(c2ccccc2)c2ccccc2C1(Cc1ccncc1)Cc1ccncc1 | 0.9 |
| CC12CC3CC(C)(C1)CC(N)(C3)C2 | 0.8 |
| CC(C)(C)C(=O)Oc1ccc(S(=O)(=O)Nc2ccccc2C(=O)NCC(=O)O)cc1 | 0.7 (active) |
| c1ccc(Cn2c(NCc3ccco3)nc3ccccc32)cc1 | 1.6 (active) |
